Results on 38 molecules are retold here after PubChem BioAssay (NCI).

The panel holds about 83,000 compounds, 20% with a hit somewhere; the sample as a whole holds those more often.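 Compound tested at a single concentration for 48 hours in 96-well plates; a percent growth value below 10 was scored as active.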 Unmarked numbers belong to inactive results. Calls of active or inactive are those of the source.

This assay relates to OVCAR-5 ovarian. As to the kind of experiment: NCI-60 one-dose screen, 48 h (100 = growth as untreated, 0 = no growth, -100 = all killed). The settings on record: 10 µM unless noted.
With `CC1=CC[C@@H]2CC[C@]3(C)[C@H](CC[C@@H]4[C@@]5(C)CCCNC(C)(C)[C@@H]5CC[C@]43C)[C@H]2[C@@H]1C`, the growth is 41.1%. In the case of `Fc1ccc(C2CC(c3cccc(Nc4ccncc4)c3)=NN2c2ccccc2)cc1` (stereo not drawn), the growth was 85.3%. As for `Cc1ccc(C(=O)Nc2ccccc2C(=O)N/N=C(\c2ccccc2)c2ccccn2)cc1`, the growth is 43.3%. As for `COc1cc(/C=C/C(=O)c2c(C)oc3nc[nH]c(=O)c23)ccc1O`, the figure is 96.5%; as for `CS(=O)(=O)Nc1cc(-c2ccc3ncnc(Nc4ccc5[nH]ncc5c4)c3c2)cnc1Cl`, 59.8%. The result for `COc1ccc(-c2ncc(-c3ccccc3)[nH]2)cc1OC` reads 113%. As for `O=C1Nc2cc(-c3ccncc3)ccc2/C1=C/c1ccc[nH]1`, the figure is 76.9%; as for `Nc1c(C(=O)Nc2ccc(Cl)cc2)cc(-c2nc3ccccc3s2)c(=O)n1NS(=O)(=O)c1ccc(Cl)cc1`, 101%.

Turning to `CCOc1cc(CNc2ccc(N3CCOCC3)c(C(=O)O)c2)ccc1OC`, the growth is 102%. As for `Cc1ccc(C2CC(c3cccc(Nc4ccncc4)c3)=NN2c2cc(Cl)cc(Cl)c2)cc1` (stereo not drawn), the figure is 71.1%. The result for `COc1ccc(/C(C)=N/NC(=O)CSc2nc3ccccc3c(=O)n2Cc2ccc(S(N)(=O)=O)cc2)c(OC)c1` reads 99%; that for `COc1ccc(C(=O)c2cc(C)c(OC)c(C)c2)c(OC)c1N(C(=O)C(Cl)Cl)C(=O)C(Cl)Cl`, 33.1%; that for `Cc1ccccc1-c1cc(Cc2ccc(F)cc2)c(=O)[nH]n1`, 106%. The result for `CCCC1C(C(=O)OCC)=C(N)Oc2cc(O)ccc21` (stereo not drawn) reads 108%; that for `COc1c(Cl)cc(Cl)c2ccc(C=C3C(=O)N(C)C(=O)N(C)C3=O)nc12`, 111%; that for `O=C1Nc2ccccc2/C1=N/c1nc(-c2ccc(Cl)cc2)cs1`, 98.9%. `COC(=O)Nc1nc2ccc(C(=O)c3cccc(I)c3)cc2[nH]1`: the growth was 28.6%. With `O=C(Nc1ccc(Nc2ncccn2)cc1)NC1C=c2ccccc2=CC1` (stereo not drawn), the growth was 108%. Turning to `CNC(=O)c1c(NC(=O)c2ccc(C(C)C)cc2)sc2c(CN(C)C)c(O)ccc12`, the growth is 106%. The result for `COc1ccc(Cc2nc3cc(OC)c(OC)cc3c(=O)[nH]2)cc1` reads 78.6%. As for `O=C1c2cccnc2C(=O)c2nc3cc(N4CCN(C5CC5)CC4)ccc3nc21`, the figure is -82.3% (active); as for `CCOC(=O)N1CCN(CCCCl)CC1`, 93.3%.

Turning to `O=C(OCc1nc2nc(Cl)nc(N3CCOCC3)c2[nH]1)n1ccnc1`, the growth was 22.3%. As for `COc1ccc(C(=O)c2cc3c(N)c(C(=O)Nc4cccc(Cl)c4C)sc3nc2C)cc1`, the figure is 40.9%; as for `O=C(OC(OC(=O)c1cc(Cl)cc(Cl)c1)c1cccc2ccccc12)c1ccccc1` (stereo not drawn), 105%.

For `CN(Cc1ccccc1)c1nc(Cl)c(C2CC(c3ccc(Cl)cc3)=Cc3[nH][nH]c(=O)c32)s1` (stereo not drawn), the growth is 97.5%. As for `COc1ccc(NC(=O)c2sc3nc(C)c(C(=O)CCc4cccc(OC)c4)cc3c2N)cc1`, the figure is 68.9%; as for `O=S(=O)(NCCCNc1nccc(-c2c(-c3cccc(O)c3)nc3occn23)n1)c1ccc(F)cc1`, 128%; as for `CC(=O)N1c2ccccc2NC2=C(C(=O)N(Cc3ccccc3)C2(C)C)C1c1ccco1` (stereo not drawn), 25.9%. The result for `C#Cc1cccc(NC(=O)Nc2ccc(NC(=O)CCl)cc2)c1` reads -14.5% [8.25 µM] (active). On to `COc1cc(COC(=O)CCCCC[P+](c2ccccc2)(c2ccccc2)c2ccccc2)c(OC)c2c1OCO2`, for which the growth is 76.9%. Take `Cc1c([N+](=O)[O-])cc(C(C)(C)C)cc1[N+](=O)[O-]`: the growth is 91.1%.

As to `Clc1nc(Cl)c2ncn(CC3(Cn4cnc5c(Cl)nc(Cl)nc54)COC3)c2n1`, the growth was -86% (active).

Take `COc1cc2nc(-c3ccc(C(F)(F)F)cc3)cc(OCCCN3CCC(O)CC3)c2cc1OC`: the growth is 42.8%. Turning to `COc1cc(Nc2cc(O)c3c(=O)cc(-c4ccccc4)oc3c2)cc(OC)c1`, the growth was 45.5%.

`C[C@]12C[C@H]1CC[C@]1(C)[C@@H]2CC[C@@]23C[C@H](CC[C@H]21)[C@@](O)(CO)C3`: the growth is 92.9%. For the molecule `Cc1nc2sc(C(=O)Nc3ccccc3)c(N)c2cc1C(=O)c1ccc(C(F)(F)F)cc1`, the growth was 97.9%. As for `N#CSCC1CC(O)(c2ccccc2)C(c2ccccc2)C(c2ccc(F)cc2)O1` (stereo not drawn), the figure is 51.3%.
